From PubChem BioAssay AID434927 (Sanford-Burnham Center for Chemical Genomics, 2010)
Values without a mark were called inactive. Active and inactive are the calls of the source.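 The calls were made as follows: active = inhibition above about 23% in any of six single-dose repeats (limit read from the data); inactive = the rest.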

target: Intestinal-type alkaline phosphatase (Homo sapiens) (UniProt P09923); test: human IAP inhibitors, confirmation, biochemical, luminescence, single concentration, uHTS hits (AID 434927); conditions: purified human IAP, CDP-Star luminescence, 30 min; at 8.3 µM; stronger effect = higher value;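 also: plate controls were DMSO wells with enzyme for no effect and wells lacking enzyme for full effect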
Sequence (P09923 whole entry, looked up): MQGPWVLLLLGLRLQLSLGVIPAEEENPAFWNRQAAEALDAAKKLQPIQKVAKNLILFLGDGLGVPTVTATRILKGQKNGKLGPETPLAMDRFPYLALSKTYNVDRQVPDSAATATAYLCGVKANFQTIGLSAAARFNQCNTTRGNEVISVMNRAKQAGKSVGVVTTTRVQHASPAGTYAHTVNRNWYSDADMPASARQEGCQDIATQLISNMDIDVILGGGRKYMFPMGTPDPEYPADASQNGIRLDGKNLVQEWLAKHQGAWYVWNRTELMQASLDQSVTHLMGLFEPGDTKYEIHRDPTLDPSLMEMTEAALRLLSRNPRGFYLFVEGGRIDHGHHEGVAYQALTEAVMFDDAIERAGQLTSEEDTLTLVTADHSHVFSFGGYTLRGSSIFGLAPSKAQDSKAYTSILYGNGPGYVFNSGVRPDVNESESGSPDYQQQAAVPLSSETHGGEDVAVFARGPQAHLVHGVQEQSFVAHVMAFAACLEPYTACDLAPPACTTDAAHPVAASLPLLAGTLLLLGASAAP

| Structure (SMILES) | inhibition |
| --- | --- |
| O=C(COc1ccccc1Cl)N1CCN(c2ccc([N+](=O)[O-])c(N3CCCCC3)c2)CC1 | -60.9% |
| O=c1cc(-c2ccccc2)[nH]n1-c1nc2ccccc2[nH]1 | -58.4% |
| Cc1ccccc1CNC(=O)c1ccccc1N | 37.2% (active) |
| CCC(OC(=O)C1=Cc2ccccc2OC1)C(=O)NC1CCCC1 (stereo unspecified) | -52.5% |
| C/C(=N/NC(=O)c1ccc(Cn2cccn2)o1)c1cccc(NC(=O)c2ccncc2)c1 | -101% |
| CC(=O)N1CCOc2ccc(S(=O)(=O)N3CCCC(C)C3)cc21 (stereo unspecified) | 54% (active) |
| O=C(NNC(=S)NCc1ccco1)c1ccccc1Br | 41.4% (active) |
| COc1ccc(OC)c(NC(=O)c2cc(-c3cc(C)ccc3O)n[nH]2)c1 | -41.7% |
| Cc1cccc(-n2ncc3c(NNC(=O)c4ccco4)ncnc32)c1 | -74.5% |
| COc1ccc(C(=O)Nc2cccc3c2C(=O)NC3=O)cc1S(=O)(=O)N1CCOCC1 | -85.1% |
| CC(C)(C)N/N=C/c1c(O)n(-c2ccc(Cl)cn2)c(=O)c2ccccc12 | -93.3% |
| COc1ccc(CCN2C(=O)c3ccncc3C2=O)cc1OC | 67.1% (active) |
| CCOc1ccc(CC(=O)NNC(=S)NCCc2ccccc2)cc1 | 77.5% (active) |
| CC[n+]1c(/C=C/c2c[nH]c3ccccc23)ccc2cc(C)ccc21 | -85.7% |
| COc1ccccc1CN1CCC(n2nccc2NC(=O)CCCc2ccccc2)CC1 | -112% |
| CC(C)CCNC(=O)C1CCN(C(=O)N(C)C)CC1 | 88.2% (active) |
